Out of some 96,000 compounds screened, about 1,400 (1.5%) were called active. The entries come from a sample that favours actives as a whole. Unmarked numbers belong to inactive results.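 The calls were made as follows: active = activation factor of 2 or more for CYP2C9 at a 5 µM dose; inactive = the rest.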
target: Cytochrome P450 2C9 (Homo sapiens) (UniProt P11712); experiment: human CYP2C9 activators, primary screen, biochemical, luminescence (AID 1024); settings: recombinant CYP2C9, luciferin-H conversion, at 5 µM, hits give high values, factor 1 = untreated enzyme, 0 = blocked;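 also: 0 = sulfaphenazole-blocked wells and 1 = vehicle-only wells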
Sequence (P11712 whole entry, looked up): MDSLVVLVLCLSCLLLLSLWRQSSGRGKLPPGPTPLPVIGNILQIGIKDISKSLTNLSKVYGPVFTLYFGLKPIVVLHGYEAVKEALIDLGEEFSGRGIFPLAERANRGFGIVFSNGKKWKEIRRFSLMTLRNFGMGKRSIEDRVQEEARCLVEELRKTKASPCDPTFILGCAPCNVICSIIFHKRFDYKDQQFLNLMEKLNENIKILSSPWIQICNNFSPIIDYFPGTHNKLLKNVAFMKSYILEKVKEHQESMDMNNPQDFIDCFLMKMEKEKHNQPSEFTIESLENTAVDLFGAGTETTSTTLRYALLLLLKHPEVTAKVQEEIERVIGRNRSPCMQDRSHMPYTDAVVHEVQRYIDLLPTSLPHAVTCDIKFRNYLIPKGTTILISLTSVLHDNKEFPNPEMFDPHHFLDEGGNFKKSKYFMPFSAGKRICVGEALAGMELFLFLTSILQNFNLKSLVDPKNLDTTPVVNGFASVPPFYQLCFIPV

| SMILES | activation factor |
| --- | --- |
| Cn1cc(CCC(=O)NCc2ccc3c(c2)OCO3)c2ccccc21 | 2.2 (active) |
| COc1ccc(NC(=O)CN2CCN(S(=O)(=O)c3ccc(F)cc3)CC2)cc1Cl | 0.8 |
| O=C(CCS(=O)(=O)c1cccc2nsnc12)N1CCN(c2ccccc2F)CC1 | 2.4 (active) |
| O=C(Cc1ccc(F)cc1)NC1CCCC1 | 1.4 |
| C=CCn1c(COc2cccc3cccnc23)nnc1SCC(=O)OC | 4.1 (active) |
| O=C(NCc1cccs1)C1CCN(S(=O)(=O)c2ccc3c(c2)OCCO3)CC1 | 2.7 (active) |
| O=C(O)C1CC=CCC1C(=O)Nc1ccccc1C(=O)N1CCN(c2ccccc2)CC1 (stereo not given) | 0.9 |
| CCOC(=O)N1CCN(C(=O)c2n[nH]c(=O)c3ccccc23)CC1 | 1 |
| CCCc1cc(=O)[nH]c(SCC(=O)c2cc(C)n(CCC)c2C)n1 | 0.9 |
| Cc1c(CCO)c(=O)[nH]n1C(=O)c1c(F)cccc1F | 1 |
| CC(NC(=O)c1cc(-c2ccccc2)on1)c1ccccc1 (stereo not given) | 1.2 |
| COc1ccc(-c2noc(-c3cccc(OC)c3OC)n2)cc1OC | 2 (active) |
| O=C(CN1CCOCC1)Nc1ccc(NC(=O)CN2CCOCC2)c(Cl)c1 | 1 |
| CCOC(=O)N1CCN(CC(=O)c2c(C)[nH]c3ccccc23)CC1 | 1.6 |
| CC(C)C(C)NC(=O)COc1ncnc2ccccc12 (stereo not given) | 0.9 |
| CNS(=O)(=O)c1cnccc1N1CCN(c2cccc(C)c2)CC1 | 0.4 |
| COc1cccc(C(=O)Nc2ccc(N3CCCC3)cc2)c1 | 0.9 |
| O=C(NNC(=O)c1cccnc1)Nc1ccccc1 | 1.1 |
| COc1ccc(OC)c(NC(=O)c2cnn(-c3ccccc3Cl)c2NC(=O)c2ccco2)c1 | 0.8 |
| COc1ccc([N+](=O)[O-])cc1NC(=O)CCc1ccccc1 | 1.7 |
| Cc1cc(C)nc(NC(=O)C(C)N2C(=O)c3ccccc3C2=O)n1 (stereo not given) | 1.2 |
| Cc1nc2ccc(NC(=O)C(F)(F)F)cc2o1 | 1 |
| CCOc1ccccc1NC(=O)Nc1cc(OC)ccc1OC | 1 |
| Cn1c(=O)c2c(nc(N3CCCCCC3)n2CC(=O)c2ccc(Br)cc2)n(C)c1=O | 0.8 |
| Cc1ccc(CNC(=O)C2CC(c3ccccc3[N+](=O)[O-])=NO2)o1 (stereo not given) | 1.2 |
| COc1ccc(Cl)cc1C(=O)Nc1ccc(N(C)C(C)=O)cc1 | 3.1 (active) |
| COc1ccc(S(=O)(=O)N2CCC(C(=O)N3CCc4ccccc4C3)CC2)cc1OC | 0.5 |

| SMILES | activation factor |
| --- | --- |
| Cc1c(C#N)c(NC(=O)c2ccccc2)n(Cc2ccccc2)c1C | 0.4 |
| CC1CC(C)CN(S(=O)(=O)c2cccc(C(=O)N3C(=O)c4cccc(N)c4C3=O)c2)C1 (stereo not given) | 0.9 |
| COc1cc(C(=S)N2CCOCC2)cc(OC)c1OC(=O)c1cc([N+](=O)[O-])c(C)c([N+](=O)[O-])c1 | 0.9 |
| COc1ccc(Cl)cc1S(=O)(=O)Nc1cccc(C(=O)O)c1 | 0.9 |
| CCCn1c(C(Cc2ccccc2)NC(=O)COC)nc2ccccc21 (stereo not given) | 0.3 |
| Cn1nc([N+](=O)[O-])nc1Sc1ccc(C(C)(C)C)cc1 | 0.9 |
| CCN(c1ccccc1)S(=O)(=O)c1ccc(N)cc1 | 2.4 (active) |
| COc1ccccc1N1CCN(C(=O)CSc2nnc(-c3ccoc3C)o2)CC1 | 0.7 |
| COc1ccc(N(CC(=O)N/N=C/c2cccc3c2OCCO3)S(=O)(=O)c2ccc(NC(C)=O)cc2)cc1 | 0.2 |
| Cc1cc(OCCOc2cccc3cccnc23)c(C)cc1Cl | 2.7 (active) |
| COc1ccccc1C(=O)Nc1ccc(NC(=O)c2ccco2)c(C)c1 | 2.8 (active) |
| CSc1nc(-c2ccco2)nn1C(=O)CCc1ccccc1 | 1.1 |
| Cc1cc(C)c2c(-n3cccc3)c(C(=O)NNS(=O)(=O)c3ccc(F)cc3)sc2n1 | 0 |
| COc1ccccc1C(=O)C(O)c1ccccc1OC (stereo not given) | 1 |
| O=C(/C=C/c1ccccc1)c1ccoc1 | 0.8 |
| Cc1n[nH]c(=S)n1/N=C/c1ccc(Br)o1 | 1 |
| COc1ccc(N(CC(=O)N/N=C/c2cccs2)S(=O)(=O)c2ccc(OC)c(OC)c2)cc1 | 0.6 |
| CN1C2CCC1/C(=C\c1ccccc1Cl)C(=O)/C2=C\c1ccccc1Cl | 1.8 |
| COc1ccc(NCc2nnc(SCc3ccccc3)n2-c2ccc(OC)cc2)cc1 | 0.4 |
| C=CCn1c(COc2ccccc2F)nnc1SCC(=O)N1CC(=O)Nc2ccccc21 | 0.9 |
| COc1ccccc1Cc1nc(-c2ccc(C)cc2)no1 | 0.9 |
| O=C(CSc1nc(C2CC2)nc2ccccc12)Nc1ccc2c(c1)OCCO2 | 0.6 |
| Cc1c(Nc2nc3ccccc3nc2NS(=O)(=O)c2cccs2)c(=O)n(-c2ccccc2)n1C | 0.5 |
| COc1ccc(NC(=O)c2cccc(NC(=O)c3ccco3)c2)c(OC)c1 | 1.5 |
| O=C(COc1ccc(Br)cc1F)NC1CCN(Cc2ccccc2)CC1 | 0.7 |
| Cc1nc(SCC(=O)N2CC(=O)Nc3ccccc32)c2c(C)c(C)sc2n1 | 0.4 |
| CCOc1ccc(NC(=O)Nc2ccc(N(C)C(C)=O)cc2)cc1 | 1.1 |

| SMILES | activation factor |
| --- | --- |
| Cc1cccc(N(CC(=O)Nc2ccc(-c3nc4ccc(C)cc4s3)cc2)S(C)(=O)=O)c1 | 0.9 |
| CC(CC(=O)Nc1cc(C(F)(F)F)ccc1Cl)c1ccccc1 (stereo not given) | 2.4 (active) |
| COc1ccc(NC(=O)C2CCCN(S(=O)(=O)c3cccc4cccnc34)C2)cc1 (stereo not given) | 1.5 |
| COc1cc(-c2nc(-c3ccncc3)no2)cc(OC)c1OC | 0.2 |
| c1ccc(COc2ccccc2CNCc2cccnc2)cc1 | 1.1 |
| O=C(CNC(=O)OCc1ccccc1)Oc1cc2oc(=O)cc(-c3ccccc3)c2cc1Cl | 0.2 |
| Cc1cccc(NC(=O)C2CCCN2S(=O)(=O)c2ccc(F)cc2)c1C (stereo not given) | 2.5 (active) |
| CC(=O)N/C(=C/c1ccc(Cl)cc1)C(=O)NCCc1c[nH]c2ccccc12 | 2.7 (active) |
| CCOc1ccccc1NC(=O)CCN1CCN(S(=O)(=O)c2ccc(OC)cc2)CC1 | 0.6 |
| Cc1ccc2nc(SCc3nnc(-c4ccccc4[N+](=O)[O-])o3)c(C#N)cc2c1 | 0.8 |
| O=C(O)C1CCCN(S(=O)(=O)c2cccc3cccnc23)C1 (stereo not given) | 1.2 |
| COc1ccccc1NC(=S)NC(=O)C(C)C | 0.9 |
| O=C(CNS(=O)(=O)c1cccc(C(F)(F)F)c1)Nc1ccccc1F | 1.2 |
| O=C(Oc1ccccc1)Oc1ccc2c(c1)oc(=O)c1ccccc12 | 1.6 |
| O=C1c2cccnc2C(=O)N1Cc1cccs1 | 0.9 |
| Cc1nc(Cl)c2oc3ccccc3c2n1 | 0.9 |
| Cc1nc(C)c(C(=O)Nc2cccc(C)c2C)o1 | 1 |
| COc1ccc2oc(=O)c(C(=O)O)cc2c1 | 1.1 |
| N#Cc1ccc(-c2ccc(Cl)cc2)nc1Oc1ccc(F)cc1 | 0.9 |
| CCC(C)NC(=O)c1cc(Cl)ccc1OC (stereo not given) | 2.7 (active) |
| Cc1ccc2nc(/C(C#N)=C\c3ccc(OC(=O)c4cccs4)cc3)[nH]c2c1 | 0.2 |
| CCN(CC)C(=O)CSc1nnc(-c2cccc(OC)c2)o1 | 1.6 |
| CCOc1ccc(C(=O)Nc2cc(OC)ccc2OC)cc1 | 2.1 (active) |
| COc1cccc2cc(C(=O)N(C)C)c(=O)oc12 | 2 (active) |
| O=c1c2ccccc2nc2n1C(CSCc1ccccc1)CS2 (stereo not given) | 0.9 |
| CCCC(=O)Nc1nc2ccc(NC(=O)c3cccnc3)cc2s1 | 0.7 |
| Cc1nn(-c2ccccc2)c(Cl)c1C(=O)Nc1ccccc1 | 1.5 |

| SMILES | activation factor |
| --- | --- |
| O=C(Nc1ccccc1C(F)(F)F)c1cc(-c2ccc(O)cc2)on1 | 3.3 (active) |
| COc1ccc(NC(=O)C2CCCN(S(=O)(=O)c3cccc4cccnc34)C2)cc1OC (stereo not given) | 1.2 |
| O=C(Nc1nnc(C2CC2)s1)c1ccccn1 | 1.3 |
| CCCOc1ccccc1C(=O)NCCCC(=O)O | 1.1 |
| Cn1c(=O)cc(OCCCC(=O)N2CCN(Cc3ccc4c(c3)OCO4)CC2)c2ccccc21 | 0.9 |
| COc1ccc(S(=O)(=O)NC(CC(=O)NCc2ccccc2OC)c2ccco2)cc1 (stereo not given) | 1.4 |
| COc1ccc(CCNS(=O)(=O)c2ccc(F)cc2)cc1OC | 0.2 |
| Cc1ccc(CNC(=O)c2ccccc2CCc2ccccc2)cc1 | 0.7 |
| CCc1cccc2c(C=C(C#N)C#N)cn(CC(=O)N3CCCCC3)c12 | 1 |
| Cc1cc2cc3c(cc2nc1SCC(=O)Nc1c(C)cccc1C)CCC3 | 0.4 |
| COc1ccc(C2SCCN2S(=O)(=O)c2ccccc2)cc1OC (stereo not given) | 2.1 (active) |
| Cc1cccc(C)c1NC(=O)CCS(=O)(=O)c1cccc2nsnc12 | 1 |
| COc1ccccc1CNC(=O)C1CCCN(S(=O)(=O)c2cccc3cccnc23)C1 (stereo not given) | 2.9 (active) |
| O=C(CC1OC(=O)c2ccccc21)NC1CCCCC1 (stereo not given) | 2 (active) |
| O=C(N/N=C/c1ccsc1)c1cc(O)cc(O)c1 | 0.9 |
| O=C(NCc1ccccn1)c1cc(-c2ccccc2Cl)on1 | 2.6 (active) |
| COc1cccc(C(=O)Nc2ccc(NC(=O)c3ccco3)cn2)c1 | 0.8 |
| CCC(C)NC(=O)c1c(N)n(/N=C/c2cccs2)c2nc3ccccc3nc12 (stereo not given) | 0.8 |
| O=C(NCCCN1CCN(C2CCCCC2)CC1)Nc1ccccc1C(F)(F)F | 1 |
| O=C(NCCc1ccccn1)c1cc(C(=O)C2CCCCC2)c[nH]1 | 0.9 |
| O=C(NCc1ccco1)C1CCCN(S(=O)(=O)c2ccccc2)C1 (stereo not given) | 0.7 |
| Cc1cc(C(=O)CSc2nc(N)cc(=O)[nH]2)c(C)n1CCc1ccc(Cl)cc1 | 0.9 |
| Cc1ccc(OC(=O)c2ccccc2C(=O)OCC(F)(F)C(F)F)cc1 | 0.2 |
| COC(=O)c1ccccc1NC(=O)Cn1nc(C(F)(F)F)c2c1CCC2 | 0.8 |

Source: PubChem BioAssay AID1024 (Sanford-Burnham Center for Chemical Genomics, 2008)
